This note sets out measurements from ChEMBL document CHEMBL3433997, “St. Jude Leishmania screening dataset” (2016).

SMILES strings stand for the structures.

Format in all cases: functional
Test [1] concerns the target Solute carrier family 2, facilitated glucose transporter member 1 (Homo sapiens) (UniProt P11166). The experiment in a line: ST_JUDE_LEISH: Cytotoxicity at 2uM final concentration against transgenic Leishmania Mexicana promastigotes LmGLUT1 that are glucose transport deficient and complemented with the human glucose transporter GLUT1. Activity is measured by DNA content using SYBR green in vitro.

Test [2] concerns the target Hexose transporter 1 (Plasmodium falciparum) (UniProt O97467). The experiment in a line: ST_JUDE_LEISH: Cytotoxicity at 2uM final concentration against transgenic Leishmania Mexicana promastigotes LmPfHT that are glucose transport deficient and complemented with the Plasmodium falciparum hexose transporter. Activity is measured by DNA content using SYBR green in vitro.

Test [3] addresses Glucose transporter (Leishmania mexicana) (UniProt O61059). Briefly: ST_JUDE_LEISH: Cytotoxicity at 2uM final concentration against transgenic Leishmania Mexicana promastigotes LmGT2 that are glucose transport deficient and complemented with the L. Mexicana glucose transporter 2. Activity is measured by DNA content using SYBR green in vitro.

Sequence of Solute carrier family 2, facilitated glucose transporter member 1 (Homo sapiens) (P11166 whole entry): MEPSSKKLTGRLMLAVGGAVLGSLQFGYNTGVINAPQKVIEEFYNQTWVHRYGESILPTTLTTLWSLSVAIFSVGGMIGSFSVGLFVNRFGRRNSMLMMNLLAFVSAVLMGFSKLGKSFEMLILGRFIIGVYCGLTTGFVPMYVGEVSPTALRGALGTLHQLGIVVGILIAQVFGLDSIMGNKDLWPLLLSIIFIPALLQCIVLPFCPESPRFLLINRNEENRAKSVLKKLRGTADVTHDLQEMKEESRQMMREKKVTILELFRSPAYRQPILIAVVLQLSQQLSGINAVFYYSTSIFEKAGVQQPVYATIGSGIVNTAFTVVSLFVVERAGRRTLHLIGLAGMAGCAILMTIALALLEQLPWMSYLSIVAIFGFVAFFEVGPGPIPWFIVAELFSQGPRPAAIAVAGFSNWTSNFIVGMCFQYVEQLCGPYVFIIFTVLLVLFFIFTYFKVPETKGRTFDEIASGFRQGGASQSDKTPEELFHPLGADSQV

Turning to `CCC1(c2ccccc2)N=C(N)N(CCCc2ccccc2)C1=O` (stereo not given), the figures for the inhibition in test [1], in test [2] and in test [3] were 2.53%, 1.89% and 0.85%, respectively.
In the same order, the values of `Cc1cc(-c2ccc(NC(=O)Nc3ccc4nccc(N5CCN(C)CC5)c4c3)cc2C)cc(C)n1` are 7.15%, 5.84% and 8.51%.
Taken in the same sequence, the figures for `Cc1cc(O)c(-c2ccc(Sc3ccc(Cl)cc3)cc2)c(C)n1` were -0.64%, 3.32% and -4.88%.
In the same order, the values of `CN1CCN(c2cc3c(cc2Cl)CCN3C(=O)Cc2ccc(Cl)c(NC(=O)Nc3cccc([N+](=O)[O-])c3)c2)CC1` are -0.26%, -1.82% and 1.55%.
`Nc1ncc(-c2cccc(OCc3ccccc3)c2)cc1-c1nnc2ccc(Cl)nn12`: the figures for the inhibition in test [1], in test [2] and in test [3] were 1.7%, 1.29% and 2.15%, respectively.
Turning to `NC1CCN(CCc2ccc(NS(=O)(=O)c3ccc(-c4ccccc4)cc3)cc2)CC1`, the inhibition (in general, the change of the read-out against control, counted positive when it falls) in test [1] was 0.64%; in test [2] it was -0.24%; in test [3], 0.08%.
Taken in the same sequence, the figures for `O=C(COC(=O)c1cccc(S(=O)(=O)N2CCc3ccccc32)c1)NNC(=O)c1cccs1` were 4.4%, 4.13% and 2.91%.
In the case of `Cc1cc(O)c2c3c1C(=O)C=C1C3c3c(c(O)cc(O)c3C(=O)C1(C)C)C2=O` (stereo not given), the figures for the inhibition in test [1], in test [2] and in test [3] were -4.69%, -5.26% and -3.43%, respectively.
For the compound `CN1CCN(c2ccc(Nc3ncc([N+](=O)[O-])c(Nc4ccccc4O)n3)cc2)CC1`, the inhibition came to 2.1% in test [1], 3.83% in test [2] and 1.84% in test [3].
Take `CC(=O)Nc1ccc(Nc2cc(C)nc(Nc3ccc(NC(C)=O)cc3)n2)cc1`: the values for the inhibition in test [1], in test [2] and in test [3] were 2.12%, 5.08% and 2.71%, respectively.
